PubChem BioAssay (NCI)
The panel holds about 83,000 compounds, 20% with a hit somewhere; the sample as a whole holds those more often.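 How to read the values: 0–100, growth inhibition (40 = 60% inhibited); 0, no net growth; -100 to 0, cell death (-40 = 40% of starting cells died; -100 = all dead).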 Activity calls are given as the source filed them. How the source made its calls: active means growth percent below 10; inactive means the rest.

Tests used:
Assay in all cases: NCI-60 one-dose screen, 48 h (100 = growth as untreated, 0 = no growth, -100 = all killed)
Settings in all cases: 10 µM unless noted
NCI-H23 lung = tested on: NCI-H23 lung
NCI-H226 lung = tested on: NCI-H226 lung
NCI-H322M lung = tested on: NCI-H322M lung
HOP-62 NSCLC = tested on: HOP-62 NSCLC
NCI-H460 lung = tested on: NCI-H460 lung
NCI-H522 lung = tested on: NCI-H522 lung
A549/ATCC NSCLC = tested on: A549/ATCC NSCLC
786-0 renal = tested on: 786-0 renal
COLO 205 colon = tested on: COLO 205 colon
DU-145 prostate = tested on: DU-145 prostate
MALME-3M melanoma = tested on: MALME-3M melanoma
MDA-MB-231 breast = tested on: MDA-MB-231 breast
RXF 393 renal = tested on: RXF 393 renal
SF-268 CNS = tested on: SF-268 CNS
SF-295 CNS = tested on: SF-295 CNS
SF-539 CNS = tested on: SF-539 CNS
UACC-257 melanoma = tested on: UACC-257 melanoma
M14 melanoma = tested on: M14 melanoma
K-562 leukemia = tested on: K-562 leukemia

Measured: growth

Cc1ccc2sc3c(c2c1)OC(N)=C(C#N)C3c1ccc(Cl)cc1 (stereo not drawn)
inactive: NCI-H23 lung 86.2% | NCI-H226 lung 68% | NCI-H322M lung 99% | HOP-62 NSCLC 79.6% | NCI-H460 lung 56.2% | NCI-H522 lung 58.2% | A549/ATCC NSCLC 96.9% | 786-0 renal 102% | COLO 205 colon 96.7% | DU-145 prostate 76.8% | MALME-3M melanoma 71.5% | MDA-MB-231 breast 65.2% | RXF 393 renal 50.6% | SF-268 CNS 89.3% | SF-295 CNS 74% | SF-539 CNS 70.8% | UACC-257 melanoma 89.8% | M14 melanoma 64.5%

O=C(CN1CCN(c2cc(=O)n(-c3ccccc3)c3ccccc23)CC1)Nc1cccc(C(F)(F)F)c1
inactive: NCI-H23 lung 55.5% | NCI-H226 lung 56.6% | NCI-H322M lung 82.4% | HOP-62 NSCLC 70.6% | NCI-H460 lung 57.9% | NCI-H522 lung 56.5% | A549/ATCC NSCLC 51.8% | 786-0 renal 80.5% | COLO 205 colon 68.5% | DU-145 prostate 64.7% | K-562 leukemia 23.4% | MDA-MB-231 breast 68.7% | RXF 393 renal 62.2% | SF-268 CNS 66.2% | SF-295 CNS 59% | SF-539 CNS 71.5% | UACC-257 melanoma 38.8% | M14 melanoma 60.5%

COc1cc2nc(Cl)nc(Nc3cccc(C4=Nc5c(N)nc(N)nc5NC(c5ccc(F)cc5)C4)c3)c2cc1OC (stereo not drawn)
inactive: NCI-H23 lung 75.9% | NCI-H226 lung 75.8% | NCI-H322M lung 83.8% | HOP-62 NSCLC 12.2% | NCI-H460 lung 21.7% | NCI-H522 lung 50% | A549/ATCC NSCLC 64.2% | 786-0 renal 62.1% | COLO 205 colon 70.7% | DU-145 prostate 79.4% | MDA-MB-231 breast 76.4% | RXF 393 renal 51.1% | SF-268 CNS 77.4% | SF-539 CNS 88.6% | UACC-257 melanoma 92.1% | M14 melanoma 86.8%
active: SF-295 CNS 2.02%

Cc1ccc(S(=O)(=O)N(CC[C@@H]2C[C@H]2c2cc3ccccc3o2)S(=O)(=O)c2ccc(C)cc2)cc1
inactive: NCI-H23 lung 90.8% | NCI-H226 lung 79% | NCI-H322M lung 95.4% | HOP-62 NSCLC 115% | NCI-H460 lung 104% | NCI-H522 lung 85.3% | A549/ATCC NSCLC 94.9% | 786-0 renal 99.7% | COLO 205 colon 115% | DU-145 prostate 98.7% | K-562 leukemia 83.1% | MDA-MB-231 breast 83.6% | RXF 393 renal 103% | SF-268 CNS 98.1% | SF-295 CNS 101% | SF-539 CNS 101% | UACC-257 melanoma 84.9% | M14 melanoma 99%

O=C(CN1CCN(c2cc(=O)[nH]c3ccc(F)cc23)CC1)Nc1ccc(Cl)cc1
inactive: NCI-H23 lung 61.9% | NCI-H226 lung 16.5% | NCI-H322M lung 80.2% | HOP-62 NSCLC 43.9% | NCI-H460 lung 41.1% | NCI-H522 lung 13.1% | A549/ATCC NSCLC 71.8% | 786-0 renal 36.3% | COLO 205 colon 112% | DU-145 prostate 78.1% | K-562 leukemia 78.8% | MDA-MB-231 breast 62.2% | SF-268 CNS 38.3% | SF-295 CNS 67.2% | SF-539 CNS 56.9% | UACC-257 melanoma 65% | M14 melanoma 85%
active: RXF 393 renal -3.61%

Nc1nc(N)c2c(n1)NC(c1ccc(Cl)cc1)CC(c1ccc(Nc3nc(NCCO)nc(N4CCOCC4)n3)cc1)=N2 (stereo not drawn)
inactive: NCI-H23 lung 85.2% | NCI-H226 lung 82% | NCI-H322M lung 95.5% | HOP-62 NSCLC 80.2% | NCI-H460 lung 79.8% | NCI-H522 lung 65.8% | A549/ATCC NSCLC 86.3% | 786-0 renal 67.8% | COLO 205 colon 72.6% | DU-145 prostate 86.1% | K-562 leukemia 31.1% | MDA-MB-231 breast 80.5% | RXF 393 renal 61.2% | SF-268 CNS 61.8% | SF-295 CNS 76.2% | SF-539 CNS 78.4% | UACC-257 melanoma 84.6% | M14 melanoma 88.1%

Cc1ccc2sc3c(c2c1)OC(N)=C(C#N)C3c1cccc(F)c1 (stereo not drawn)
active: NCI-H226 lung -22.2% | HOP-62 NSCLC 9.3% | NCI-H460 lung -13.4% | NCI-H522 lung -33.7% | DU-145 prostate -9.41% | K-562 leukemia 7.14% | RXF 393 renal -30.8% | SF-295 CNS 1.52% | SF-539 CNS -1.16% | M14 melanoma 0.753%
inactive: NCI-H23 lung 22.4% | NCI-H322M lung 42.5% | A549/ATCC NSCLC 11.5% | 786-0 renal 11.7% | MALME-3M melanoma 43.3% | MDA-MB-231 breast 23.5% | SF-268 CNS 25.8% | UACC-257 melanoma 60.8%

C#CCC#CCN1CCC[C@H]1C(=O)NCC(=O)OC
inactive: NCI-H23 lung 96.7% | NCI-H226 lung 104% | NCI-H322M lung 101% | HOP-62 NSCLC 104% | NCI-H460 lung 112% | NCI-H522 lung 100% | A549/ATCC NSCLC 97.6% | 786-0 renal 101% | COLO 205 colon 114% | DU-145 prostate 105% | K-562 leukemia 98.1% | MDA-MB-231 breast 106% | RXF 393 renal 105% | SF-268 CNS 108% | SF-295 CNS 107% | SF-539 CNS 105% | UACC-257 melanoma 93.7% | M14 melanoma 107%
